# CD40 NFkB inh = CD40 pathway inhibition in BL2 cells | BL2 NF-kB luciferase reporter, CD40L-induced, 4 h | inhibition, % at 10 µM | actives 0.94% (n = 83,000) | AID 1053188;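 active means mean inhibition of at least 50% with a set share of replicates also reaching that level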;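 further: 0% = neutral control wells and 100% = IKK inhibitor VII at 50 µM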
# * = called active by the depositor; [ ] = remark or other dose. Shown is part of a subset that was picked to be rich in hits.
SMILES,CD40 NFkB inh
C[C@H](NC(=O)C[C@@H]1C[C@@H]2c3cc(NC(=O)NC4CCCC4)ccc3O[C@@H]2[C@H](CO)O1)c1ccccc1,1
O=C(Nc1ccccc1F)N1C[C@H]2[C@@H](c3ccccc31)[C@H](CO)N2C(=O)C1CC1,-31
N#Cc1cccc(-c2ccc3c(c2)[C@@H]2[C@@H](CCN2C(=O)CN2CCOCC2)[C@H](CO)N3)c1,-12[25 µM]
CN1c2ccc(-c3cccc(F)c3)cc2[C@@H]2[C@@H](CCN2C(=O)c2ccncc2)[C@@H]1CO,19[25 µM]
CCOC(=O)CC(S(=O)(=O)c1ccccc1)S(=O)(=O)c1ccccc1,97*
C[C@H]1CN(C)C(=O)c2cccc(NS(C)(=O)=O)c2O[C@@H]1CN(C)S(C)(=O)=O,19
O=C(C[C@@H]1CC[C@@H]2[C@H](COC[C@@H](O)CN2Cc2cccc(Cl)c2)O1)NCc1cccc(F)c1,11[25 µM]
CNC[C@@H]1Oc2ccc(NS(C)(=O)=O)cc2C(=O)N(C)C[C@H]1C,10
Cc1cc(N)c2ccccc2n1,3
O=C(NC1CCCC1)[C@H]1[C@H](CO)[C@H]2Cn3c(ccc(-c4cccc(F)c4)c3=O)[C@@H]1N2,0[25 µM]
CC1CCN(C(C)C(=O)Nc2ccc(S(=O)(=O)N3CCCC3)cc2)CC1 (centres undefined),3
C[C@@H]1CN([C@H](C)CO)C(=O)Cc2cc(NS(=O)(=O)c3ccc(F)cc3)ccc2O[C@H]1CN(C)Cc1ccc(C(F)(F)F)cc1,56*
Cc1nc(Nc2nc3ccccc3o2)nc(C)c1C(=O)Nc1ccc(F)cc1,-6
COc1ccc2c3c(n(C)c2c1)[C@@H](CO)N(C(=O)C1CCOCC1)CC31CN(C)C1,10[25 µM]
O=C(C[C@@H]1CC[C@H]2[C@@H](COC[C@@H](O)CN2Cc2nccs2)O1)NCc1ccccc1Cl,-10[25 µM]
c1ccc(-c2cccc(-c3ccccn3)n2)nc1,10
N#C[C@H]1[C@@H](c2ccc(C3=CCCC3)cc2)[C@H](CO)N1C(=O)c1ccccn1,13[25 µM]
N#C[C@H]1[C@@H](c2ccc(C#Cc3ccccc3F)cc2)[C@@H](CO)N1C(=O)C1CCCC1,15
O=C(C1CCCC1)N1CC[C@@H]2[C@H](CO)Nc3ccc(Br)cc3[C@@H]21,-17
O=C(NCCc1ccncc1)[C@@H]1[C@@H](CO)[C@@H]2Cn3c(ccc(-c4ccncc4)c3=O)[C@@H]2N1C(=O)C1CC1,-1[25 µM]
COc1ccc(C#Cc2ccc3c(c2)O[C@@H](CN(C)C(=O)CN2CCOCC2)[C@@H](C)CN([C@H](C)CO)S3(=O)=O)cc1,-10[25 µM]
O=C(C[C@H]1C[C@@H]2c3cc(NC(=O)c4ccc5c(c4)OCO5)ccc3O[C@@H]2[C@H](CO)O1)NCc1ccccn1,-15[25 µM]
C[C@@H](NC(=O)N(C)C[C@H]1OCc2ccccc2-c2c(n(C)c3ccccc23)C(=O)N([C@@H](C)CO)C[C@@H]1C)c1ccccc1,5
O=C(c1ccccc1)c1ccc(OCC(O)CNCc2ccc(F)cc2)cc1 (centres undefined),10
CCOC(=O)N=S(N)(=O)c1ccccc1 (centres undefined),4
SMILES,CD40 NFkB inh
O=C(Cc1ccccn1)N1CC(=O)N2[C@@H](CO)[C@@H](c3ccc(C#CC4CCCC4)cc3)[C@@H]2C1,4
CCn1nccc1C(=O)Nc1nc2ccccc2n1CCN1CCCCC1,-17
Cc1ccc(S(=O)(=O)N(C)C[C@@H]2OCc3ccccc3-c3ccccc3C(=O)N([C@H](C)CO)C[C@H]2C)cc1,22
O=C(COc1ccc2c(c1)CCC2)Nc1ccccn1,90*
N#C[C@@H]1[C@@H](c2ccc(C#Cc3ccccc3F)cc2)[C@H](CO)N1C(=O)C1CCC1,-29
OCc1ccc(O)c2ncccc12,29
C[C@@H]1CN([C@@H](C)CO)C(=O)c2c(c3ccccc3n2C)-c2ccccc2CO[C@H]1CN(C)C(=O)CCC(F)(F)F,2[25 µM]
CS(=O)(=O)N1CC2C(c3ccc(Br)cc3)C(C1)N2CC(F)(F)F (centres undefined),5
C[C@@H]1CN([C@H](C)CO)C(=O)Cc2cc(NS(=O)(=O)c3ccccc3)ccc2O[C@H]1CN(C)Cc1ccc(Cl)c(Cl)c1,42
Cc1cccc(-n2ncc3c(N4CCOCC4)ncnc32)c1,78*
O=C(Cc1ccccn1)N1CC2(C1)[C@H](c1ccccc1)[C@@H](CO)N2C(=O)c1ccncc1,0[25 µM]
CC(=O)N1[C@@H](CO)[C@H](c2ccccc2)[C@@H]1CN(CC(C)C)C(=O)c1ccccn1,-3[25 µM]
O=C(c1ccc([N+](=O)[O-])o1)N1CCN(c2nc3ccc(F)cc3s2)CC1,32*
C[C@@H]1CCCCO[C@@H](CN(C)Cc2ccc(Cl)c(Cl)c2)[C@H](C)CN([C@H](C)CO)C(=O)c2cc(NS(=O)(=O)c3cccs3)ccc2O1,58*[25 µM]
CN(C)C(=O)[C@H]1[C@H](CO)[C@H]2Cn3c(ccc(-c4ccc(F)cc4)c3=O)[C@@H]1N2CCc1ccccc1,-1[25 µM]
COc1cccc(CNC(=O)C[C@@H]2CC[C@H]3[C@@H](COc4ccc(NS(=O)(=O)c5ccccc5F)cc4C(=O)N3C)O2)c1,-9[25 µM]
COc1ccc(NC(=O)Nc2ccc3c(c2)[C@@H]2C[C@H](CC(=O)NC4CCCC4)O[C@@H](CO)[C@@H]2O3)cc1,-1
COC(=O)CN1C(=S)N(c2ccc(F)cc2)C(=O)C1CC(=O)Nc1ccccc1 (centres undefined),16
N#C[C@H]1[C@@H](c2ccccc2-c2ccccc2F)[C@H](CO)N1C(=O)C1CC1,24[25 µM]
Cc1noc(C)c1NC(=O)N[C@H]1C=C[C@H](CC(=O)Nc2ccc(-c3ccccc3)cc2)O[C@@H]1CO,-9[25 µM]
C[C@H]1CN([C@@H](C)CO)C(=O)c2ccccc2-c2ccccc2CO[C@@H]1CN(C)C(=O)c1ccncc1,-14
COc1cccc(-c2ccc(C3[C@@H]4CN(S(=O)(=O)c5ccccc5)C[C@H]3N4)cc2)c1 (some centres undefined),24
O=C(NCCc1ccc2c(c1)OCCO2)c1cccc(S(=O)(=O)N2CCCC2)c1,43*
C/C=C/c1ccc([C@H]2[C@H]3CN(C(=O)Nc4cccc(OC)c4)CC(=O)N3[C@H]2CO)cc1,-19[25 µM]
C[C@@H](N)C(=O)N[C@H]1CCC2C3CC=C4C[C@@H](O)CC[C@]4(C)C3CC[C@@]21C (some centres undefined),2
SMILES,CD40 NFkB inh
Cc1noc(C)c1S(=O)(=O)N(C)C[C@@H]1OCc2ccccc2-c2c(n(C)c3ccccc23)C(=O)N([C@H](C)CO)C[C@H]1C,45[25 µM]
CS(=O)(=O)N1CC(=O)N2[C@@H](CO)[C@H](c3ccc(C#CCC4CCCC4)cc3)[C@@H]2C1,6[25 µM]
O=C(Nc1nnc(C2CC2)s1)C1CC(=O)N(c2ccc3c(c2)OCCO3)C1 (centres undefined),51*
Cc1ccccc1S(=O)(=O)N1[C@@H](C#N)[C@H](c2ccc(C#CC3CCCC3)cc2)[C@@H]1CO,-5
C1CCC(C(CC2CCCCN2)C2CCCCC2)CC1 (centres undefined),78*
COC(=O)c1ccccc1NC1=C/C(=N\S(=O)(=O)c2cccs2)c2ccccc2C1=O,33*
CN(C)CCCN1c2ccccc2Sc2ccc(Cl)cc21,-40
Cc1ccc(C)c(NC(=O)CN(C)C(=O)CSCc2c(C)noc2C)c1,29*
Cc1cccc(-n2nnnc2SCC(=O)NC2CCCC2)c1,5
C[C@H]1CN([C@@H](C)CO)C(=O)c2ccccc2-c2ccccc2CO[C@H]1CN(C)Cc1ccc(O)cc1,-4
CSc1ncc(Cl)c(C(=O)Nc2nnc(SC)s2)n1,-2
CC(=O)N(C)C[C@H]1Oc2ccc(NC(=O)NC(C)C)cc2C(=O)N(C)C[C@H]1C,-2
CC(=O)Nc1ccc2c(c1)C(=O)N(C)C[C@@H](C)[C@H](CN(C)S(C)(=O)=O)O2,-6
COc1cccc(C#Cc2ccc([C@H]3[C@@H](C#N)N(C(=O)c4ccccn4)[C@@H]3CO)cc2)c1,53*[25 µM]
Cc1ccc(S(=O)(=O)N2CC[C@@H]3[C@@H](CO)Nc4ccc(-c5ccc(C#N)cc5)cc4[C@@H]32)cc1,43[25 µM]
O=C(CN1CCOCC1)N[C@@H]1CC[C@@H](CCNC(=O)C2CCCC2)O[C@@H]1CO,-8
CC(NCC(O)COCCC12CC3CC(CC(C3)C1)C2)c1ccccc1 (centres undefined),86*

# From PubChem BioAssay
